# Test results as given in article PMC5540273 (PLoS ONE, 2017).
# Columns and labels:
# Conditions in all cases: concentration: 1 μM, replicates: in singlicate; n = 1
# CHEK1 = test system: CHEK1
# CHEK2 = test system: CHEK2
# CIT = test system: CIT
# CLK1 = test system: CLK1
# CLK2 = test system: CLK2
# CLK3 = test system: CLK3
# CLK4 = test system: CLK4
# CSF1R-autoinhibited = test system: CSF1R-autoinhibited
# CSF1R = test system: CSF1R
# CSK = test system: CSK
# CSNK1A1L = test system: CSNK1A1L
# CSNK1A1 = test system: CSNK1A1
# CSNK1D = test system: CSNK1D
# CSNK1E = test system: CSNK1E
# CSNK1G1 = test system: CSNK1G1
# CSNK1G2 = test system: CSNK1G2
# CSNK1G3 = test system: CSNK1G3
# CSNK2A1 = test system: CSNK2A1
# CSNK2A2 = test system: CSNK2A2
# CTK = test system: T1, CTK
# T1 construct: gene MATK
# 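Note: KINOMEscan kinase panel screen.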
Structure (SMILES),%Inh (CHEK1) [%],%Inh (CHEK2) [%],%Inh (CIT) [%],%Inh (CLK1) [%],%Inh (CLK2) [%],%Inh (CLK3) [%],%Inh (CLK4) [%],%Inh (CSF1R-autoinhibited) [%],%Inh (CSF1R) [%],%Inh (CSK) [%],%Inh (CSNK1A1L) [%],%Inh (CSNK1A1) [%],%Inh (CSNK1D) [%],%Inh (CSNK1E) [%],%Inh (CSNK1G1) [%],%Inh (CSNK1G2) [%],%Inh (CSNK1G3) [%],%Inh (CSNK2A1) [%],%Inh (CSNK2A2) [%],%Inh (CTK) [%]
Cc1ccc(C(=O)NCC(N)=O)cc1-n1c(C)cc(OCc2ccc(F)cc2F)c(Br)c1=O,17,9,8,0,0,3,12,0,16,0,26,25,19,0,22,10,8,0,0,0
O=c1cc(N2CCOCC2)nc2n(Cc3cccc(C(F)(F)F)c3)ccn12 [GSK2297543],0,0,27,17,20,0,6,0,0,0,16,24,17,0,13,0,8,0,9,0
c1ccc(-c2cc(-c3c[nH]nc3-c3ccccn3)ccn2)cc1 [GW576604],0,6,27,5,12,0,11,26,0,0,0,0,38,15,0,1,3,0,15,0
Fc1ccc(-c2ncn(CCCN3CCOCC3)c2-c2cccnc2)cc1 [SB-211743],0,0,0,24,0,11,2,0,0,0,0,22,4,24,0,0,17,0,0,32
COc1ccc(S(=O)(=O)NC2CCN(c3cc(C)nc(Nc4cccc(C#N)c4)n3)CC2)cc1.O=C(O)C(F)(F)F [GSK1653539],0,14,0,20,0,56,3,0,1,0,0,0,19,54,12,0,30,0,4,0
Cc1ccc(NC(=O)c2ccnc(N3CCN(C)CC3)c2)cc1-c1ccc(C(=O)NCC2CC2)cc1 [GW775604],0,15,0,0,0,0,0,0,22,0,0,0,0,24,0,0,0,0,7,0
Cc1cn2c(=O)cc(N3CCOCC3)nc2n1Cc1cccc(Cl)c1Cl [GSK2334006],25,0,17,35,0,11,26,0,5,0,29,48,43,45,17,6,26,11,18,0
Cl.Nc1ncnc2occ(-c3ccc(NC(=O)Nc4cc(C(F)(F)F)ccc4F)cc3)c12 [SB-707548],6,45,82,69,11,13,69,90.7,99.9,20,11,10,32,25,16,0,32,0,0,4
Nc1nccc(-c2c(-c3ccc(F)cc3)ncn2C2CCN(CC(F)(F)F)CC2)n1 [SB-236560],0,38,66,0,6,17,0,68,0,0,2,92.7,86,96.6,0,1,0,0,0,7
COCCNC(=O)c1ccc(-c2cc(C(=O)NC3CC3)cc(F)c2C)cc1 [GW868318],9,19,1,18,24,37,10,5,19,13,5,9,1,31,0,4,8,0,9,11
